Assay results: PubChem BioAssay AID588852 (The Scripps Research Institute Molecular Screening Center, 2011)
Out of some 360,000 compounds screened, about 4,600 (1.3%) were called active. This is one part of a sample in which actives are shown more often than they occur.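 Rule for the calls: active = percent inhibition above its own plate's cutoff, namely the mean of that plate's compound wells plus 3 SD; inactive = the rest.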

target: Muscarinic acetylcholine receptor M1 (Homo sapiens) (UniProt P11229); assay: human M1 muscarinic receptor antagonists, primary screen, CHO-K1 cells, Fluo-8 calcium fluorescence, 1536-well (AID 588852); details: CHO-K1 hM1, Fluo-8 calcium fluorescence, ACh EC80 antagonist; at 3 µM; hits give high values;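 note: peak over basal fluorescence ratio during 140 s after agonist addition; 0% = ACh EC80 plus DMSO and 100% = DMSO alone without agonist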
Sequence (P11229 whole entry, looked up): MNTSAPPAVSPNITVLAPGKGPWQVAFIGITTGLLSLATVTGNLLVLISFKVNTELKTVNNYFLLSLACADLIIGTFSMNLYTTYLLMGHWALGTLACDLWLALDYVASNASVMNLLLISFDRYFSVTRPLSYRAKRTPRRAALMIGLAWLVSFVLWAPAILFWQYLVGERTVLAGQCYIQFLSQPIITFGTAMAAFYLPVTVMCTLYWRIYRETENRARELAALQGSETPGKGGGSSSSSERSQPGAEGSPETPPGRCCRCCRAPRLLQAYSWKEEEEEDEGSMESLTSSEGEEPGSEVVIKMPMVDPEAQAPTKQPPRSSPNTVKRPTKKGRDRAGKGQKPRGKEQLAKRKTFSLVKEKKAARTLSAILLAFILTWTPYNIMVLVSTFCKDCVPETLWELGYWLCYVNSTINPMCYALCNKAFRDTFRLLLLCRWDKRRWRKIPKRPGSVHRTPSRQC

SMILES	inhibition
CCOC(=O)c1[nH]c2ccc(C)cc2c1N=C(C)N(C)C	33.5% (active)
CC1(C)Cc2c(cnn2-c2cccc(F)c2)C(NC(=O)c2cc[n+]([O-])cc2)C1 (stereo unspecified)	9.23% (inactive)
CCCc1noc2c1/C(=N\O)CCC2	-7.37% (inactive)
CC(C)(C)Cc1c(C2CCCCC2)nc2ccc(Br)cn12	-23.6% (inactive)
O=C1CCCC2=C1C(c1cccs1)n1nc(SCc3ccccc3)nc1N2 (stereo unspecified)	-6.44% (inactive)
CC1CCN(CCCn2c(SCC(=O)NC3CCCC3)nc3ccccc3c2=O)CC1	31.2% (active)
O=C(CCN1CCN(c2ccccc2)CC1)NNC(=S)Nc1ccccc1	17.2% (inactive)
CC(=O)c1ccc(NC(=O)CSc2nc3ccccc3c(=O)n2CCCN2CCOCC2)cc1	1.86% (inactive)
C=CCOc1ccc(/C=C/C(=O)OCC(=O)NCC2CCCO2)cc1 (stereo unspecified)	-1.61% (inactive)
COc1ccc(-c2cc(C(=O)N(C)Cc3ccccc3)c3ccccc3n2)cc1	41% (active)
CCc1nc2nc(C)c(NS(=O)(=O)c3ccc4c(c3)CCCC4)c(=O)n2[nH]1	12.2% (inactive)
Nc1cc(C(F)(F)F)ccc1N1CCOCC1	3.72% (inactive)
O=C(c1ccccc1)C(O)(CN1CCCCC1)c1ccccc1 (stereo unspecified)	1.74% (inactive)
O=C(CC1CCCCC1)Nc1c2c(nn1-c1ccc(F)cc1)CS(=O)(=O)C2	104% (active)
O=C(O)C(c1ccccc1)C1(O)CCCCC1 (stereo unspecified)	-17.6% (inactive)
CC1(C)CC(=O)C=C(N2CCOCC2)C1	-7.94% (inactive)
O=c1[nH]c2ccccc2n1C1CCN(CCOc2ccccc2)CC1	78.4% (active)
CCCCNc1c(-c2cccc(Sc3ccc(OC)cc3)c2)nc2ccccn12	36.9% (active)
Cc1onc(-c2ccccc2Cl)c1C(=O)OCc1nnc(-c2ccccc2)o1	1.39% (inactive)
CCN1CCN(CCCCOc2ccccc2F)CC1	-2.84% (inactive)
C=C(C)c1cccc(C(C)(C)NC(=O)NC2CCCC2)c1	-0.33% (inactive)
COc1ccc(C(C#N)=C2C=CC(=NO)c3ccccc32)cc1	22% (inactive)
O=C(/C=C/[C@H]1O[C@@H](n2ccc(=O)[nH]c2=O)[C@H](O)[C@@H]1O)NCc1ccccn1	-44.8% (inactive)

SMILES	inhibition
COc1cc(C(=O)NCc2cc3cc(Cl)ccc3n2C)cc(OC)c1OC	-19.2% (inactive)
COc1ccccc1C1SCCN1C(=O)c1ccc([N+](=O)[O-])cc1 (stereo unspecified)	62% (active)
CCN1/C(=C\c2ccc3ccccc3[n+]2CC)Sc2cc(C)ccc21	59% (active)
COc1cccc(-c2cnc3c(NC(C)=O)cc(-c4cc(F)ccc4OC)cn23)c1	13.1% (inactive)
O=C(CSCc1ccc(Br)cc1)Nc1ccc(S(=O)(=O)N2CCCCCC2)cc1	4.8% (inactive)
NC(Cc1ccc(F)cc1)c1csc(Nc2nncc3ccccc23)n1 (stereo unspecified)	-3.42% (inactive)
COc1ccc(-c2cc(C(=O)NCCCN3CCCC3=O)c3ccccc3n2)cc1OC	19.9% (inactive)
CCNC(=O)C1(C)CCCN(C(=O)c2c(C)noc2C)C1 (stereo unspecified)	-8.22% (inactive)
Cc1cc(=O)oc2c3c(cc(OCC(=O)NCC(O)c4ccccc4)c12)OC(C)(C)CC3 (stereo unspecified)	-9.2% (inactive)
COc1ccccc1NC(=S)N1CCN(c2ccc(F)cc2)CC1	-20.2% (inactive)
Cn1cnnc1Sc1ccc(CN2CCN(C3CCCC3)C(CCO)C2)o1 (stereo unspecified)	25.2% (active)
OCCC1CN(Cc2ccc3nsnc3c2)CCN1C1CCCC1 (stereo unspecified)	45.8% (active)
CCOC(=O)Nc1ccc2c(c1)N(C(=O)CCCl)c1ccccc1[S@]2=O	-17.2% (inactive)
COc1cc(S(=O)(=O)N(Cc2cccs2)C2CC2)ccc1-n1cnnn1	-5.47% (inactive)
COc1cccc(C=CC(=O)C=CC=Cc2ccccc2)c1	-3.17% (inactive)
COc1ccc(C2=Nc3ccccc3NC(=O)C2N(C(=O)c2cc3ccccc3[nH]2)c2ccccc2)cc1 (stereo unspecified)	-26.4% (inactive)
CC(=O)N[C@H]1[C@H]([C@H](O)[C@H](O)CO)OC(C(=O)O)=C[C@@H]1O	-23.4% (inactive)
C[C@H]1CN([C@@H](C)CO)C(=O)CCCn2cc(nn2)CO[C@@H]1CN(C)S(=O)(=O)c1cccc(C#N)c1	-7.84% (inactive)
CN1C(=O)c2ccc(NC(=O)c3c(F)c(F)c(F)c(F)c3F)cc2C1=O	-10% (inactive)
O=S1(=O)CC(N2CCN(CCO)CC2)CN1C1CCCC1 (stereo unspecified)	-4.22% (inactive)
COc1ccc(-c2ccc(C(=O)NCCN3CCOCC3)c3occc23)c(C)c1	1.54% (inactive)
Cc1ccn2c(=O)c(C(=O)NCCC3=CCCCC3)c(O)nc2c1	-8.96% (inactive)
COc1ccc(CNC(=O)C(C)NCc2ccccc2Cl)cc1 (stereo unspecified)	1.81% (inactive)
